Measured values as given in the supplement of paper PMC10037445.
Whole data set: some 2,900 compounds, median “NF-kB SEAP reporter activity, fold change vs agonist alone” near 0.99, cut for the highest 2% near 2.6. The list comes from a sample in which the highest values are over-represented; it also holds similar structures and randomly drawn compounds.

Columns and labels:
[1] = system: RAW-Dual; experiment: NF-kB SEAP reporter activity, fold change vs agonist alone; cytotoxicity flag (confluency mask): not cytotoxic; higher = enhanced NF-kB activity
In short: (§1)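 After 50 nL of library stock was delivered by pin tool to RAW-Dual macrophages (50,000 cells/well, DMEM, 384-well plates), a PRR agonist was added 1 h later and the plates were kept at 37 °C, 5% CO2. Twenty hours later, IRF was read from supernatant by QuantiLuc luminescence and NF-κB by QuantiBlue absorbance at 620 nm. Reporter activity is stated as fold change over agonist-alone wells. Wells with IncuCyte confluency under 70% of agonist controls in both mask sets were counted as cytotoxic.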

[2] = system: RAW-Dual; experiment: NF-kB SEAP reporter activity, fold change vs agonist alone; higher = enhanced NF-kB activity
In short: as §1

[3] = system: RAW-Dual; experiment: NF-kB SEAP reporter activity, fold change vs agonist alone; cytotoxicity flag (confluency mask): cytotoxic (confluency <70% of control); higher = enhanced NF-kB activity
In short: as §1

[4] = agonist: ODN 1826 (TLR9) 0.5 ug/mL
[5] = agonist: Pam2CSK4 (TLR2/6) 0.1 ug/mL
[6] = agonist: Pam3CSK4 (TLR2/1) 0.1 ug/mL
[7] = library stock concentration (final ~1000-fold dilution): 10 mM, cytotoxicity flag (confluency mask): not cytotoxic, agonist: Imiquimod (TLR7) […]
[8] = library stock concentration (final ~1000-fold dilution): 10 mM, cytotoxicity flag (confluency mask): not cytotoxic, agonist: MPLA (TLR4) […]
[9] = library stock concentration (final ~1000-fold dilution): 10 mM, cytotoxicity flag (confluency mask): cytotoxic (confluency <70% of control), agonist: Imiquimod (TLR7) […]
[10] = library stock concentration (final ~1000-fold dilution): 10 mM, cytotoxicity flag (confluency mask): cytotoxic (confluency <70% of control), agonist: MPLA (TLR4) […]

## CC(C)(C)c1ccc(S(=O)(=O)NCc2ccc(C(=O)Nc3cccnc3)cc2)cc1 (library stock concentration (final ~1000-fold dilution): 10 mM)
[1]; agonist: LPS (TLR4) 0.1 ug/mL
  NF-kB SEAP reporter activity: 0.67
[1]; [4]
  NF-kB SEAP reporter activity: 1.1
[1]; [5]
  NF-kB SEAP reporter activity: 0.834
[1]; [6]
  NF-kB SEAP reporter activity: 0.706

## CS(=O)(=O)c1ccc(C(=O)Nc2ccc(Cl)c(-c3ccccn3)c2)c(Cl)c1
[2]; [7]
  NF-kB SEAP reporter activity: 1.07
[2]; [8]
  NF-kB SEAP reporter activity: 0.945

## CN1CCN(S(=O)(=O)c2ccc(-c3cnc(N)c(C(=O)Nc4cccnc4)n3)cc2)CC1 (library stock concentration (final ~1000-fold dilution): 10 mM)
[1]; agonist: LPS (TLR4) 0.1 ug/mL
  NF-kB SEAP reporter activity: 4.28
[1]; [4]
  NF-kB SEAP reporter activity: 2.61
[1]; [5]
  NF-kB SEAP reporter activity: 1.11
[1]; [6]
  NF-kB SEAP reporter activity: 2.07

## CS(=O)(=O)O.Cc1ccc(NC(=O)c2ccc(CN3CCN(C)CC3)cc2)cc1Nc1nccc(-c2cccnc2)n1
[2]; [9]
  NF-kB SEAP reporter activity: 1.24
[2]; [10]
  NF-kB SEAP reporter activity: 1.46

## CNCc1ccc(-c2cc(-c3nc(-c4ccc(S(=O)(=O)C(C)C)cc4)cnc3N)on2)cc1 (library stock concentration (final ~1000-fold dilution): 10 mM)
[1]; agonist: LPS (TLR4) 0.1 ug/mL
  NF-kB SEAP reporter activity: 1.06
[1]; [4]
  NF-kB SEAP reporter activity: 0.943
[1]; [5]
  NF-kB SEAP reporter activity: 0.871
[1]; [6]
  NF-kB SEAP reporter activity: 1.05

## CC/C=C\C/C=C\C/C=C\C/C=C\C/C=C\C/C=C\CCC(=O)NCCNC(=O)c1ccccc1O (library stock concentration (final ~1000-fold dilution): 10 mM)
[3]; agonist: LPS (TLR4) 0.1 ug/mL
  NF-kB SEAP reporter activity: 0.318
[3]; [4]
  NF-kB SEAP reporter activity: 0.298
[3]; [5]
  NF-kB SEAP reporter activity: 0.133
[3]; [6]
  NF-kB SEAP reporter activity: 0.184

## CC/C=C\C/C=C\C/C=C\C/C=C\C/C=C\C/C=C\CCC(=O)NCCNC(=O)c1ccccc1O
[2]; [9]
  NF-kB SEAP reporter activity: 0.248
[2]; [10]
  NF-kB SEAP reporter activity: 1.54

## C=CC(=O)N1CC(N2CCN(C(=O)CNc3cc(C4(C)CC4)c(Cl)cc3O)CC2)C1
[2]; [7]
  NF-kB SEAP reporter activity: 0.915
[2]; [8]
  NF-kB SEAP reporter activity: 0.645

## C=CC(=O)N1CC(N2CCN(C(=O)CNc3cc(C4(C)CC4)c(Cl)cc3O)CC2)C1 (library stock concentration (final ~1000-fold dilution): 10 mM)
[1]; agonist: LPS (TLR4) 0.1 ug/mL
  NF-kB SEAP reporter activity: 0.418
[1]; [4]
  NF-kB SEAP reporter activity: 0.542
[1]; [5]
  NF-kB SEAP reporter activity: 0.537
[1]; [6]
  NF-kB SEAP reporter activity: 0.448

## Cl.N=C(N)NC(=O)c1nc(Cl)c(N)nc1N.O.O (library stock concentration (final ~1000-fold dilution): 10 mM water)
[1]; agonist: LPS (TLR4) 0.1 ug/mL
  NF-kB SEAP reporter activity: 1.07
[1]; [4]
  NF-kB SEAP reporter activity: 1.09
[1]; [5]
  NF-kB SEAP reporter activity: 0.993
[1]; [6]
  NF-kB SEAP reporter activity: 0.984

## Cl.N=C(N)NC(=O)c1nc(Cl)c(N)nc1N.O.O
[2]; library stock concentration (final ~1000-fold dilution): 10 mM water, cytotoxicity flag (confluency mask): not cytotoxic, agonist: Imiquimod (TLR7) […]
  NF-kB SEAP reporter activity: 0.827
[2]; library stock concentration (final ~1000-fold dilution): 10 mM water, cytotoxicity flag (confluency mask): not cytotoxic, agonist: MPLA (TLR4) […]
  NF-kB SEAP reporter activity: 1.01

## Cn1nc(C(C)(C)C)cc1C(=O)NC(Cc1cccc(Cl)c1)C(=O)NCC#N (stereo not drawn) (library stock concentration (final ~1000-fold dilution): 10 mM)
[1]; agonist: LPS (TLR4) 0.1 ug/mL
  NF-kB SEAP reporter activity: 1.13
[1]; [4]
  NF-kB SEAP reporter activity: 1.14
[1]; [5]
  NF-kB SEAP reporter activity: 0.947
[1]; [6]
  NF-kB SEAP reporter activity: 0.992
